# From PubChem BioAssay (Tox21)
# A number with no mark means an inactive call. Inconclusive results are not listed. A call without a number means that no potency is given here. Calls of active or inactive are those of the source. Unless noted, the call rests on the fitted dose curve; in most records, active means well fitted curve in the direction sought with a large enough effect in the repeat runs; inconclusive means weak or mixed curves; inactive means no such curve, though single readings can be large; an effect the other way counts as inactive or inconclusive.
# What was measured:
# [1] = qHTS assay to identify small molecule antagonists of the estrogen related receptor (ERR) signaling pathway - cell viability counter screen (AID 1224818); further: series mostly up to about 46 µM
# Procedure, shortened: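 ERR cells, 2,000 per well, compound added after 6 h and incubated 17.5 h at 37 C. Viability read by CellTiter-Fluor fluorescence after a further 30 min at 37 C.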
# [2] = qHTS assay to identify small molecule agonists of the estrogen related receptor (ERR) signaling pathway (AID 1224820)
# Procedure, shortened: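 Quantitative HTS of the LOPAC library used NTP ERR reporter cells treated 18 h at 37 C. Signal is luminescence after One-Glo addition and a 30 min room-temperature incubation.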
# [3] = tested on: estrogen-related receptor alpha (ERRalpha) with PGC-1alpha coactivator, human; assay: qHTS assay to identify small molecule antagonists of the estrogen related receptor signaling pathway with the pleiotropic PPARgamma coactivator (PGC) (AID 1224821; calls by dose curve;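 further: series mostly up to about 46 µM; lower luminescence signal means antagonism of PGC/ERR signalling; nearly all actives have a fitted effect of over 50% in size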)
# Procedure, shortened: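 Quantitative HTS for antagonism: PGC/ERR cells received compounds after 6 h attachment and were incubated 18 h at 37 C, with luminescence (One-Glo) as the endpoint.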
# [4] = qHTS assay to identify small molecule antagonists of the estrogen related receptor signaling pathway with the pleiotropic PPARgamma coactivator (PGC) cell viability counter screen (AID 1224822; further: series mostly up to about 46 µM)
# Procedure, shortened: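 PGC/ERR cells rested 6 h, then compound-treated 17.5 h at 37 C. CellTiter-Fluor added for 30 min at 37 C, viability measured by fluorescence intensity.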
# [5] = qHTS assay to identify small molecule agonists of the estrogen related receptor signaling pathway with the pleiotropic PPARgamma coactivator (PGC) (AID 1224823)
# Procedure, shortened: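 Cell-based luciferase assay in the NTP-supplied PGC/ERR line, 2,000 cells/well; 18 h compound exposure at 37 C, luminescence after One-Glo.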
# [6] = qHTS assay to identify small molecule antagonists of the estrogen related receptor (ERR) signaling pathway (AID 1224819;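 further: luminescence from an ERR-driven luciferase reporter measured with One-Glo reagent; series mostly up to about 46 µM; nearly all actives have a fitted effect of over 50% in size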)
# Procedure, shortened: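 ERR reporter cell line (NTP) plated at 2,000 cells/well, settled 6 h at 37C/5% CO2, then exposed to LOPAC compounds for 18 h at 37C. One-Glo luciferase luminescence read after 30 min at room temperature.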
# [7] = qHTS assay for small molecules that induce genotoxicity in human embryonic kidney cells expressing luciferase-tagged ATAD5 (AID 651632); further: nearly all actives have a fitted effect of over 15% in size
# Procedure, shortened: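 HEK293T cells carrying luciferase-tagged ATAD5 were given compound or DMSO vehicle and incubated 16 hr at 37C, 5% CO2. Luciferase activity was read after 30 min at room temperature with Amplite; a rise signals genotoxic stress.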
# [8] = qHTS assay for small molecules that induce genotoxicity in human embryonic kidney cells expressing luciferase-tagged ATAD5 - cell viability (AID 651634; calls by dose curve; further: nearly all actives have a fitted effect of over 25% in size)
# Procedure, shortened: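 HEK293T cells carrying luciferase-tagged ATAD5, 2,000 cells/well, exposed to compound for 15.5 hr at 37C. Viability read as live-cell protease activity by CellTiter-Fluor fluorescence after 30 min at 37C.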
# [9] = qHTS assay for small molecule disruptors of the mitochondrial membrane potential - cell viability (AID 720634; calls by dose curve;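 further: human HepG2 liver cancer cells; series mostly up to about 83 µM; nearly all actives have a fitted effect of over 20% in size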)
# Procedure, shortened: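 HepG2 cells, 2,000 per well, attached overnight, then treated 1 hr at 37 C, 5% CO2. Viability read as ATP by CellTiter-Glo luminescence after 30 min at room temperature. Read in the same wells as the m-MPI membrane-potential dye assay.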
# [10] = qHTS assay to test for compound auto fluorescence at 590 nm (red) in HepG2 cells (AID 720674)
# Procedure, shortened: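 HepG2 cells, 2,000 per well in MEM with 10% FBS, attached overnight at 37 C, then got 23 nL compound or DMSO. After 1 hr at 37 C, 5% CO2, red fluorescence was read at 540/590 nm against Rose Bengal sodium as reference.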
# [11] = qHTS assay to test for compound auto fluorescence at 535 nm (green) in HepG2 cells (AID 720675)
# [12] = qHTS assay to test for compound auto fluorescence at 460 nm (blue) in HEK293 cells (AID 720678)
# Procedure, shortened: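 Measured: blue fluorescence (Ex 405/Em 460 nm) of compound-treated HEK293 cells, incubated overnight at 37C with 5% CO2 and scaled to triamterene equivalents.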
# [13] = qHTS assay to test for compound auto fluorescence at 590 nm (red) in HEK293 cells (AID 720679)
# Procedure, shortened: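 Using HEK293 cells at 2,000 per well, the screen added 23 nL of each compound after cell attachment and incubated overnight (37C, 5% CO2). The plate reader then captured red-label fluorescence, Ex/Em 540/590nm.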
# [14] = qHTS assay to test for compound auto fluorescence at 535 nm (green) in HEK293 cells (AID 720680)
# [15] = qHTS assay to test for compound auto fluorescence at 460 nm (blue) in HEK293 cell free culture (AID 720681)
# Procedure, shortened: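 Compounds were added to cell-free DMEM with 10% FBS and fluorescence read directly. The blue channel used 405 nm excitation and 460 nm emission, with triamterene as the reference fluorophore.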
# [16] = qHTS assay to test for compound auto fluorescence at 535 nm (green) in HEK293 cell free culture (AID 720682)
# Procedure, shortened: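 Using fluorescein as calibrant, autofluorescence was quantified at 485/535 nm in cell-free DMEM containing 10% FBS after pintool addition of compound or vehicle.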
# [17] = qHTS assay to test for compound auto fluorescence at 590 nm (red) in HepG2 cell free culture (AID 720684)
# Procedure, shortened: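 Compounds are added to culture medium (MEM, 10% FBS) lacking cells, then fluorescence is read at excitation 540 nm, emission 590 nm, with Rose Bengal sodium as the equivalency standard.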
# [18] = qHTS assay to test for compound auto fluorescence at 460 nm (blue) in HepG2 cell free culture (AID 720685)
# Procedure, shortened: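 Compound (23 nL) or DMSO pinned into cell-free MEM with 10% FBS; blue fluorescence read at 405/460 nm excitation/emission, expressed as auto-fluorescence equivalency to triamterene.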
# [19] = qHTS assay to test for compound auto fluorescence at 535 nm (green) in HepG2 cell free culture (AID 720686)
# [20] = qHTS assay to test for compound auto fluorescence at 460 nm (blue) in HepG2 cells (AID 720687)
# Procedure, shortened: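 HepG2 cells in MEM with 10% FBS, attached overnight at 37 C, were exposed to compound or DMSO for 1 hr at 37 C, 5% CO2. Blue fluorescence was read at 405/460 nm, with triamterene as reference fluorophore.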
# [21] = biological target: Glucocorticoid receptor (Homo sapiens) (UniProt P04150); assay: qHTS assay to identify small molecule agonists of the glucocorticoid receptor (GR) signaling pathway (AID 720691; active means well fitted activation curve with a large enough effect in the signal ratio in the repeat runs, not every such curve was filed as active; the % refers to the signal ratio)
# Chain of Glucocorticoid receptor (Homo sapiens) (P04150 whole entry, looked up): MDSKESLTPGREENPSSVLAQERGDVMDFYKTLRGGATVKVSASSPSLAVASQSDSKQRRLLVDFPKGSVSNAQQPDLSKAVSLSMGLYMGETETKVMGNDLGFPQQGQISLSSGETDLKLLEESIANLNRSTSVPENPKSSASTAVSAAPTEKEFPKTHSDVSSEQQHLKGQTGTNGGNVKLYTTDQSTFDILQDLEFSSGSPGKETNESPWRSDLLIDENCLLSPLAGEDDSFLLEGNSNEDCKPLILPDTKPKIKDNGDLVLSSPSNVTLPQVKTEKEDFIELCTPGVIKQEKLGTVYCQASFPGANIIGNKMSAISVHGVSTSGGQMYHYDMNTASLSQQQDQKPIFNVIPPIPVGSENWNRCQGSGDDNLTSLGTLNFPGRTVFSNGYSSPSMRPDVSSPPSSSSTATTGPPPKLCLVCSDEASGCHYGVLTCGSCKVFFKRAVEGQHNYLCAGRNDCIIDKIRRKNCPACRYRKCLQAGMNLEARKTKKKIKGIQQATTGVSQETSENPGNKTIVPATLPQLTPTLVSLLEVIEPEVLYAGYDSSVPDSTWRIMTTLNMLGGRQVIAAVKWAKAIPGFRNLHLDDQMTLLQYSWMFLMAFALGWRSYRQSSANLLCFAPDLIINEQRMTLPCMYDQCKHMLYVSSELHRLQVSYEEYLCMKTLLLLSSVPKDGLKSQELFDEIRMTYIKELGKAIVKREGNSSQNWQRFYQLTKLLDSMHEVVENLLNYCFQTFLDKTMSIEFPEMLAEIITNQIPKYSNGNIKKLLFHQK
# Procedure, shortened: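 GR-bla HeLa cells carrying a GRE-driven beta-lactamase reporter, exposed to compounds for 18 h at 37 C. Reporter activation read as fluorescence after 2 h with LiveBLAzer B/G FRET substrate at room temperature.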
# [22] = biological target: Glucocorticoid receptor (Homo sapiens) (UniProt P04150); assay: qHTS assay to identify small molecule antagonists of the glucocorticoid receptor (GR) signaling pathway (AID 720692; active means well fitted inhibition curve with a large enough effect in the signal ratio in the repeat runs, not every such curve was filed as active; the % refers to the signal ratio)
# Procedure, shortened: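 GR-bla HeLa cells carrying a GRE-driven beta-lactamase reporter received compound after 4 h plating, then dexamethasone (5 nM final). After 18 h at 37C, the FRET substrate was loaded for 2 h at room temperature and fluorescence read.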
# [23] = qHTS assay to identify small molecule antagonists of the glucocorticoid receptor (GR) signaling pathway - cell viability counter screen (AID 720693); further: nearly all actives have a fitted effect of over 55% in size
# [24] = qHTS assay for identifying genotoxic compounds that show differential cytotoxicity against isogenic chicken DT40 cell lines with known DNA damage response pathways - wild type cell line (AID 743012); further: potency means the concentration at half of the fitted maximal effect; nearly all actives have a fitted effect of over 60% in size
# Procedure, shortened: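 Wild-type DT40 cells (300/well) exposed to compounds for 40 hours at 37 C/5% CO2. Viability read by CellTiter-Glo luminescence after 30 min at room temperature.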
# [25] = qHTS assay for identifying genotoxic compounds that show differential cytotoxicity against isogenic chicken DT40 cell lines with known DNA damage response pathways - Rad54/Ku70 mutant cell line (AID 743015); further: potency means the concentration at half of the fitted maximal effect; nearly all actives have a fitted effect of over 60% in size
# [26] = biological target: Androgen receptor (Homo sapiens) (UniProt P10275); assay: qHTS assay to identify small molecule antagonists of the androgen receptor (AR) signaling pathway (AID 743035; active means well fitted inhibition curve with a large enough effect in the signal ratio in the repeat runs, not every such curve was filed as active; the % refers to the signal ratio)
# Chain of Androgen receptor (Homo sapiens) (P10275 whole entry, looked up): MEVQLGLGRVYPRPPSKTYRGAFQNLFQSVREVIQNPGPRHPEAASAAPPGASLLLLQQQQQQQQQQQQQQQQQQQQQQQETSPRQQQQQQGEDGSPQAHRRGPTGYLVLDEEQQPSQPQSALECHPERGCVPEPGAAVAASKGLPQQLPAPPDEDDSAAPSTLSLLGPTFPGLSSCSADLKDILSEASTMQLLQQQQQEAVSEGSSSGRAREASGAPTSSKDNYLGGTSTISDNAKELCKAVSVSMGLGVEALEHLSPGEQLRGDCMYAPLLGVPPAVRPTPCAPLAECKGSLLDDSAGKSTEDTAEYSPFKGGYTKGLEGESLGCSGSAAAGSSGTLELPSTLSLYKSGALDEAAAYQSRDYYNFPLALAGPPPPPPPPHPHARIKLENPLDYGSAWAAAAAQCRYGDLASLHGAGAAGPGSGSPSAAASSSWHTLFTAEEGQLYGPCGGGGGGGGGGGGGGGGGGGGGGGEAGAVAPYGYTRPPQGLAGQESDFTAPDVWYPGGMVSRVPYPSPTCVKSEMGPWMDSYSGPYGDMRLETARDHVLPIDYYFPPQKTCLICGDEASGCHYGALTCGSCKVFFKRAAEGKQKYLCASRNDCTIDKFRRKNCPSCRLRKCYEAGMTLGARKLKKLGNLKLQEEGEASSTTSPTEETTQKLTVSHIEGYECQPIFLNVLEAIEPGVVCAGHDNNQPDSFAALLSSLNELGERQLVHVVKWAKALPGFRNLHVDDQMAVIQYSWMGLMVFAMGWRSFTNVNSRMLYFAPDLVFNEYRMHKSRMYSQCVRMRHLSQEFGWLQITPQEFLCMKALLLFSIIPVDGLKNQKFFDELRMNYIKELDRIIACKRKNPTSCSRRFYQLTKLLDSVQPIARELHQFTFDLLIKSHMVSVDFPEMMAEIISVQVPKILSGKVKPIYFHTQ
# Procedure, shortened: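 HEK293 cells stably carrying UAS-beta-lactamase reporter, 2,000/well, given compounds plus R1881 agonist and incubated 16 h at 37C. LiveBLAzer B/G FRET substrate then added for 2 h at room temperature before fluorescence reading.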
# [27] = biological target: Androgen receptor (Homo sapiens) (UniProt P10275); assay: qHTS assay to identify small molecule agonists of the androgen receptor (AR) signaling pathway using the MDA cell line (AID 743040; further: nearly all actives have a fitted effect of over 20% in size)
# Procedure, shortened: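 Human breast carcinoma MDA-kb2 reporter cells (MMTV-luc, AR/GR elements) were treated for 16 h at 37C in 0% CO2 following a 5 h settling period. Signal was quantified by ONE-Glo luminescence.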
# [28] = qHTS assay to identify small molecule antagonists of the thyroid receptor (TR) signaling pathway - cell viability counter screen (AID 743064); further: potency means the concentration at half of the fitted maximal effect; nearly all actives have a fitted effect of over 50% in size
# Procedure, shortened: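 Counter screen for cytotoxicity: compound plus T3 (1 nM final) on GH3.TRE-Luc cells, 23.5 h at 37 °C, then fluorescence viability readout with CellTiter-Fluor.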
# [29] = qHTS assay to identify small molecule antagonists of the thyroid receptor (TR) signaling pathway (AID 743065); further: potency means the concentration at half of the fitted maximal effect; nearly all actives have a fitted effect of over 55% in size
# Procedure, shortened: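 GH3.TRE-Luc rat pituitary cells (two TREs driving luciferase) were dosed with compound, then stimulated with 1 nM T3 (final) for 23.5 h at 37 C. ONE-Glo luminescence was the read-out, with CellTiter-Fluor fluorescence as the cytotoxicity counter-screen.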
# [30] = qHTS assay to identify small molecule antagonists of the estrogen receptor alpha (ER-alpha) signaling pathway - cell viability counter screen (AID 743074; calls by dose curve;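 further: HEK293 cells carrying ER-alpha-UAS-bla reporter stimulated with 17beta-estradiol; nearly all actives have a fitted effect of over 45% in size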)
# [31] = qHTS assay to identify small molecule antagonists of the estrogen receptor alpha (ER-alpha) signaling pathway using the BG1 cell line - cell viability counter screen (AID 743081);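 further: compound given together with 17beta-estradiol as the ER stimulus; series mostly up to about 70 µM; nearly all actives have a fitted effect of over 45% in size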
# [32] = qHTS assay to identify aromatase inhibitors - cell viability counter screen (AID 743084);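 further: cells stimulated with testosterone during compound exposure; nearly all actives have a fitted effect of over 55% in size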
# [33] = biological target: Aryl hydrocarbon receptor (Homo sapiens) (UniProt P35869); assay: qHTS assay to identify small molecule that activate the aryl hydrocarbon receptor (AhR) signaling pathway (AID 743085); further: potency means the concentration at half of the fitted maximal effect; nearly all actives have a fitted effect of over 15% in size
# Chain of Aryl hydrocarbon receptor (Homo sapiens) (P35869 whole entry, looked up): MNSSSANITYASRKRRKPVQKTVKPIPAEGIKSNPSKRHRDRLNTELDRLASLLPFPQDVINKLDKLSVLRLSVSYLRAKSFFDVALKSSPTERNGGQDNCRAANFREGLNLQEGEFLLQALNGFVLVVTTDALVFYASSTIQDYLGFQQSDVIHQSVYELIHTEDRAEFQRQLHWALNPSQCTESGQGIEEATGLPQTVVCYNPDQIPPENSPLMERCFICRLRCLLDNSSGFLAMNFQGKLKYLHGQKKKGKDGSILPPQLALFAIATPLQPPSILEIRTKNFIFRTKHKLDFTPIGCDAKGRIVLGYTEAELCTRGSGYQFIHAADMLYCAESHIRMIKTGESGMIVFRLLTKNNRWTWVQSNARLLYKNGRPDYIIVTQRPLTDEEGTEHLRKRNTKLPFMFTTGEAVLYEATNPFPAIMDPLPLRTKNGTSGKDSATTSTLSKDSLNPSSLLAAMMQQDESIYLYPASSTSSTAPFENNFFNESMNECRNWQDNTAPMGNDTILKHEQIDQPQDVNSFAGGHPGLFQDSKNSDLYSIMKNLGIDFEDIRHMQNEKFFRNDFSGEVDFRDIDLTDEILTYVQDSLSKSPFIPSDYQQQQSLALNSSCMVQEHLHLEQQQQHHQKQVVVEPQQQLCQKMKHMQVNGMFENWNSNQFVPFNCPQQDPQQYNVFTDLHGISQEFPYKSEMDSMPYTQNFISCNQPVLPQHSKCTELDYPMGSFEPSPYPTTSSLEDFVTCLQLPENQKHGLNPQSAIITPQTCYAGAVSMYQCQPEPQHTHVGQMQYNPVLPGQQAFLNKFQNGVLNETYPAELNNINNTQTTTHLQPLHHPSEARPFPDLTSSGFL
# Procedure, shortened: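 Measured in HG2L7.5c1 cells: CellTiter-Fluor signal (30 min incubation, 37C) for viability, then luciferase luminescence (30 min, room temperature). Compound contact time was 24 h at 37C, following a 5 h pre-incubation.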
# [34] = qHTS assay to identify small molecule that activate the aryl hydrocarbon receptor (AhR) signaling pathway - cell viability counter screen (AID 743086);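 further: HepG2 liver cells carrying the AhR DRE luciferase reporter; series mostly up to about 70 µM; nearly all actives have a fitted effect of over 45% in size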
# Procedure, shortened: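 HepG2-AhR-luc (HG2L7.5c1) cells, 4000/well, treated 24 h at 37 C with compound; viability measured as CellTiter-Fluor fluorescence after 30 min in the same wells as the luciferase read.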
# [35] = biological target: Nuclear receptor subfamily 1 group I member 2 (Homo sapiens) (UniProt O75469); assay: CYP3A4 induction through human pregnane X receptor (PXR) by small molecules, qHTS assay (AID 1346984); further: potency means the concentration at half of the fitted maximal effect; nearly all actives have a fitted effect of over 40% in size
# Procedure, shortened: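 DPX-2 HepG2 cells carrying a PXR response element and CYP3A4-promoter luciferase construct, treated with compounds 24 hr at 37C. Then P450-Glo CYP3A4 Luciferin-IPA substrate (3uM final) for 3 hr at 37C, One-Glo added, luminescence read.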
# [36] = biological target: Nuclear receptor subfamily 1 group I member 2 (Homo sapiens) (UniProt O75469); assay: Human pregnane X receptor (PXR) activation by small molecules, qHTS assay (AID 1346985); further: nearly all actives have a fitted effect of over 40% in size
# Procedure, shortened: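 DPX-2 cells (HepG2 co-transfected with a PXR response element and a CYP3A4-promoter luciferase construct) were seeded at 2,000 per well, rested 5 hr at 37C, then exposed to DMSO-dissolved compounds for 24 hr. Activation was read as luciferase luminescence.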
compound,measurement,setting,value
C[C@]12CCC3C(CC[C@H]4C[C@H](O)CC[C@]34C)C1CC[C@@H]2C(=O)CO (stereo partly specified),Potency,[1],inactive
same,Potency,[2],inactive
same,Potency,[3],inactive
same,Potency,[4],inactive
same,Potency,[5],inactive
N#C/C(=C/c1ccc(O)c(O)c1)C(N)=S,Potency,[1],inactive
same,Potency,[2],inactive
same,Potency,[3],inactive
same,Potency,[4],inactive
same,Potency,[5],inactive
c1ccc2cc(CC3=NCCN3)ccc2c1,Potency,[1],inactive
same,Potency,[4],inactive
C[N+]1(C)CCOC(O)(c2ccc(-c3ccc(C4(O)C[N+](C)(C)CCO4)cc3)cc2)C1 (stereo unspecified),Potency,[1],inactive
same,Potency,[6],inactive
same,Potency,[3],inactive
same,Potency,[4],inactive
same,Potency,[5],inactive
CCS(=O)(=O)Nc1cccc(C(=C2CCCCC2)c2cnc[nH]2)c1,Potency,[1],inactive
same,Potency,[2],inactive
same,Potency,[4],inactive
same,Potency,[5],inactive
CO[C@H]1CC=C2CCN3CCC4=C(CC(=O)OC4)[C@]23C1,Potency,[1],inactive
same,Potency,[4],inactive
NC(Cc1cc(O)c(O)cc1O)C(=O)O (stereo unspecified),Potency,[1],inactive
same,Potency,[2],inactive
same,Potency,[3],inactive
same,Potency,[4],inactive
same,Potency,[5],inactive
CN[C@@H]1C[C@@H](c2ccc(Cl)c(Cl)c2)c2ccccc21,Potency,[7],inactive
same,Potency,[8],inactive
same,Potency,[9],inactive
same,outcome,[10],inactive
same,Potency,[11],inactive
same,Potency,[12],inactive
same,outcome,[13],inactive
same,Potency,[14],inactive
same,Potency,[15],inactive
same,Potency,[16],inactive
same,outcome,[17],inactive
same,Potency,[18],inactive
same,Potency,[19],inactive
same,Potency,[20],inactive
same,Potency,[21],inactive
same,Potency,[22],inactive
same,Potency,[23],inactive
same,Potency,[24],5.96 µM (active)
same,Potency,[25],11.9 µM (active)
same,Potency,[26],inactive
same,Potency,[27],inactive
same,Potency,[28],11.9 µM (active)
same,Potency,[29],11.9 µM (active)
same,Potency,[30],inactive
same,Potency,[31],inactive
same,Potency,[32],inactive
same,Potency,[33],29.8 µM (active)
same,Potency,[34],inactive
same,Potency,[1],inactive
same,Potency,[2],inactive
same,Potency,[3],inactive
same,Potency,[35],28.2 µM (active)
same,Potency,[36],inactive
